Measured values as given in PubChem BioAssay (NCI).
The panel holds about 83,000 compounds, 20% with a hit somewhere; the sample as a whole holds those more often.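 Note: values are percent growth. 100 is the growth of untreated cells, values between 100 and 0 indicate rising inhibition; between -100 and 0 indicates cell death.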 Activity calls are given as the source filed them. Rule for the calls: active = growth percent below 10; inactive = the rest.

Key:
Experiment in all cases: NCI-60 one-dose screen, 48 h (100 = growth as untreated, 0 = no growth, -100 = all killed)
Conditions in all cases: 10 µM
NCI-H23 lung = system: NCI-H23 lung
NCI-H226 lung = system: NCI-H226 lung
HOP-62 NSCLC = system: HOP-62 NSCLC
NCI-H460 lung = system: NCI-H460 lung
HOP-92 NSCLC = system: HOP-92 NSCLC
A549/ATCC NSCLC = system: A549/ATCC NSCLC
786-0 renal = system: 786-0 renal
COLO 205 colon = system: COLO 205 colon
NCI-H522 lung = system: NCI-H522 lung

Measured: growth

CCOC(=O)C1C(C(=O)OCC)C2C(=O)C3C(C(=O)OCC)C(C(=O)OCC)C3C(=O)C12 (configuration not stated)
inactive: NCI-H23 lung 98.9% | NCI-H226 lung 100% | HOP-62 NSCLC 96.2% | NCI-H460 lung 103% | HOP-92 NSCLC 104% | A549/ATCC NSCLC 100% | 786-0 renal 103% | COLO 205 colon 120%

CSc1nc2c(c(=O)n1C)CN(Cc1ccccc1)C(=O)CN2
inactive: NCI-H23 lung 93.5% | NCI-H226 lung 96% | HOP-62 NSCLC 82.7% | NCI-H460 lung 106% | NCI-H522 lung 79.6% | A549/ATCC NSCLC 91% | 786-0 renal 91.9% | COLO 205 colon 113%

CC1=NN(C(=O)c2nn(-c3ccc(Cl)cc3)cc2O)C(=O)C1
inactive: NCI-H23 lung 52.5% | NCI-H226 lung 40.3% | HOP-62 NSCLC 44.1% | NCI-H460 lung 24% | NCI-H522 lung 42.3% | A549/ATCC NSCLC 45.6% | 786-0 renal 56.5% | COLO 205 colon 53%

COc1cc2cc(Oc3ccc(NC(=O)c4ccc(Cl)c(C(F)(F)F)c4)cc3)c(C)nc2cc1OC
inactive: NCI-H23 lung 12.5% | NCI-H226 lung 25.5% | HOP-62 NSCLC 73.1% | NCI-H460 lung 19.7% | NCI-H522 lung 20.3% | A549/ATCC NSCLC 13.8% | 786-0 renal 32.2% | COLO 205 colon 33.1%

O=C1/C(=C/c2ccc([N+](=O)[O-])s2)Oc2cc(Cl)ccc21
inactive: NCI-H23 lung 14.7% | NCI-H226 lung 81.2% | HOP-62 NSCLC 31.6% | 786-0 renal 14.3%
active: NCI-H460 lung 1.6% | NCI-H522 lung -78.2% | A549/ATCC NSCLC 4.06% | COLO 205 colon -28.3%

O=C(CCC(C(=O)c1ccccc1)c1ccccc1)c1ccccc1 (configuration not stated)
inactive: NCI-H23 lung 78.6% | NCI-H226 lung 83.1% | HOP-62 NSCLC 76.8% | NCI-H460 lung 76.2% | A549/ATCC NSCLC 61.9% | 786-0 renal 82.7% | COLO 205 colon 79.7%
active: NCI-H522 lung 3.51%

COc1cc2cc(Oc3ccc(NC(=O)c4ccccc4)cc3)c(C)nc2cc1OC
active: NCI-H226 lung 9.16% | NCI-H522 lung 7.6%
inactive: NCI-H23 lung 83.5% | HOP-62 NSCLC 43.8% | NCI-H460 lung 94.8% | A549/ATCC NSCLC 89.6% | 786-0 renal 118% | COLO 205 colon 109%

COc1ccc(Nc2cnc3cc(NS(=O)(=O)c4ccc(C)cc4)ccc3n2)cc1
inactive: NCI-H23 lung 86.5% | NCI-H226 lung 94% | HOP-62 NSCLC 79% | NCI-H460 lung 84.4% | NCI-H522 lung 36.1% | A549/ATCC NSCLC 66.2% | 786-0 renal 97% | COLO 205 colon 96.4%

Oc1ccc(-c2[nH]c3ccccc3c2-c2nc3ccccc3o2)cc1
inactive: NCI-H23 lung 77.8% | NCI-H226 lung 78.5% | HOP-62 NSCLC 67.9% | NCI-H460 lung 86.6% | HOP-92 NSCLC 67.8% | A549/ATCC NSCLC 58% | 786-0 renal 75% | COLO 205 colon 59.1%

N#Cc1cnn(C(=O)c2nn(-c3ccc(Cl)cc3)cc2O)c1N
active: NCI-H23 lung 9.65% | NCI-H460 lung 3.09% | NCI-H522 lung -13.7% | COLO 205 colon -23.4%
inactive: NCI-H226 lung 18.4% | HOP-62 NSCLC 19.2% | A549/ATCC NSCLC 15.1% | 786-0 renal 17.3%

CCN(CC)c1ccc(/C=C2\SC(=O)C(Nc3nnc(-c4cccnc4SCc4ccccc4)o3)C2=O)cc1 (configuration not stated)
inactive: NCI-H23 lung 21.7% | NCI-H226 lung 20.1% | HOP-62 NSCLC 30.5% | A549/ATCC NSCLC 12.2%
active: NCI-H460 lung 3.5% | NCI-H522 lung -17.6%

O=C(CNc1nnc(-c2cccnc2SCc2ccccc2)s1)Nc1nc(Cl)cc(Cl)n1
inactive: NCI-H23 lung 112% | NCI-H226 lung 107% | HOP-62 NSCLC 95.4% | NCI-H460 lung 123% | NCI-H522 lung 102% | A549/ATCC NSCLC 120%

CCOC(=O)c1cc(C(=O)c2cc(OC)c(OC)c(OC)c2)n2nc(C)ccc12
inactive: NCI-H23 lung 39.2% | NCI-H226 lung 79.5% | HOP-62 NSCLC 51.2% | HOP-92 NSCLC 50.1% | A549/ATCC NSCLC 26.8% | 786-0 renal 54.4%
active: NCI-H460 lung 9.56% | COLO 205 colon -39.4%

COc1ccc2c(c1)C(CC(=O)NN)CCC2 (configuration not stated)
inactive: NCI-H23 lung 92.7% | NCI-H226 lung 101% | HOP-62 NSCLC 106% | NCI-H460 lung 109% | HOP-92 NSCLC 93.7% | A549/ATCC NSCLC 93.4% | 786-0 renal 109% | COLO 205 colon 113%

CS(=O)(=O)c1nccc(-c2c(-c3cccc(OCCc4ccccc4)c3)nc3sccn23)n1
inactive: NCI-H23 lung 95.6% | NCI-H226 lung 81.4% | HOP-62 NSCLC 93% | NCI-H460 lung 106% | NCI-H522 lung 90.5% | A549/ATCC NSCLC 101% | 786-0 renal 108% | COLO 205 colon 103%

c1ccc(CSc2ncccc2-c2nnc(SCCN3CCOCC3)o2)cc1
inactive: NCI-H23 lung 104% | NCI-H226 lung 114% | HOP-62 NSCLC 116% | NCI-H460 lung 122% | NCI-H522 lung 105% | A549/ATCC NSCLC 112%
